According to PubChem BioAssay AID1159580 (chemical genetic matrix, 2015):
Among all 5,500 compounds or so, about 2,000 (36%) were called active. Roughly 18% stayed inconclusive and do not appear here. Rule as the data show it: active = normalized growth mostly below about 0.91 (no sharp cut-off); inconclusive = no clear call, values can overlap the other calls; inactive = mostly above about 0.92. The list shows a part of the results.

Test: chemical genetic growth profiling, strain panel (AID 1159580);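 also: tested at 20 µM; growth read once vehicle control cultures reached saturation at 30 °C; 1 = growth at the plate median or of vehicle wells; lower values mean less growth of the strain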
Conditions: growth OD

Measured: normalized growth

COc1cc2cc3c4cc(OC)c(OC)cc4cc[n+]3c(C)c2cc1OC
inactive: S. cerevisiae deletion strains, locus YJR043C, strain POL32, stronger effect = lower value 0.98 | S. cerevisiae deletion strains, locus YJR066W, strain TOR1, stronger effect = lower value 0.964 | S. cerevisiae deletion strains, locus YKL009W, strain mrt4, stronger effect = lower value 0.997 | S. cerevisiae deletion strains, locus YKL068W, stronger effect = lower value 1.01 | S. cerevisiae deletion strains, locus YKL085W, strain MDH1 (second series), stronger effect = lower value 1.03 | S. cerevisiae deletion strains, locus YKL085W, strain MDH1, stronger effect = lower value 1.03 | S. cerevisiae deletion strains, locus YKL160W, strain elf1, stronger effect = lower value 0.988 | S. cerevisiae deletion strains, locus YKL190W, strain CNB1, stronger effect = lower value 1.01 | S. cerevisiae deletion strains, locus YKR001C, strain vps1, stronger effect = lower value 1.05 | S. cerevisiae deletion strains, locus YKR026C, strain gcn3, stronger effect = lower value 1.02 | S. cerevisiae deletion strains, locus YKR091W, strain srl3, stronger effect = lower value 1 | S. cerevisiae deletion strains, locus YLL001W, strain dnm1, stronger effect = lower value 1.01 | S. cerevisiae deletion strains, locus YLL026W, stronger effect = lower value 1.02 | S. cerevisiae deletion strains, locus YLL041C, strain sdh2, stronger effect = lower value 1.02 | S. cerevisiae deletion strains, locus YLR027C, strain aat2, stronger effect = lower value 1.03 | S. cerevisiae deletion strains, locus YLR039C, strain RIC1, stronger effect = lower value 1.11 | S. cerevisiae deletion strains, locus YLR058C, strain SHM2, stronger effect = lower value 0.998 | S. cerevisiae deletion strains, locus YLR102C, strain apc9, stronger effect = lower value 1.01 | S. cerevisiae deletion strains, locus YLR113W, strain HOG1, stronger effect = lower value 0.992 | S. cerevisiae deletion strains, locus YLR221C, strain rsa3, stronger effect = lower value 1.02 | S. cerevisiae deletion strains, locus YLR258W, strain gsy2, stronger effect = lower value 0.982 | S. cerevisiae deletion strains, locus YLR262C, strain YPT6 (second series), stronger effect = lower value 1.03 | S. cerevisiae deletion strains, locus YLR262C, strain YPT6, stronger effect = lower value 1.14 | S. cerevisiae deletion strains, locus YLR268W, strain sec22, stronger effect = lower value 1.02 | S. cerevisiae deletion strains, locus YLR320W, strain mms22, stronger effect = lower value 1 | S. cerevisiae deletion strains, locus YLR330W, strain CHS5, stronger effect = lower value 1.01 | S. cerevisiae deletion strains, locus YLR342W, strain FKS1 (second series), stronger effect = lower value 0.98 | S. cerevisiae deletion strains, locus YLR342W, strain FKS1, stronger effect = lower value 1.02 | S. cerevisiae deletion strains, locus YLR357W, strain rsc2, stronger effect = lower value 1.01 | S. cerevisiae deletion strains, locus YLR370C, strain arc18, stronger effect = lower value 1.02 | S. cerevisiae deletion strains, locus YLR371W, strain rom2, stronger effect = lower value 1.02 | S. cerevisiae deletion strains, locus YLR384C, strain iki3, stronger effect = lower value 1.01 | S. cerevisiae deletion strains, locus YLR418C, strain cdc73, stronger effect = lower value 0.966 | S. cerevisiae deletion strains, locus YML016C, strain PPZ1, stronger effect = lower value 1.02 | S. cerevisiae deletion strains, locus YML032C, strain rad52, stronger effect = lower value 0.925 | S. cerevisiae deletion strains, locus YML120C, strain ndi1, stronger effect = lower value 1 | S. cerevisiae deletion strains, locus YML124C, strain tub3, stronger effect = lower value 1.01 | S. cerevisiae deletion strains, locus YMR058W, strain fet3, stronger effect = lower value 1.02 | S. cerevisiae deletion strains, locus YMR078C, strain ctf18, stronger effect = lower value 1.02 | S. cerevisiae deletion strains, locus YMR125W, strain sto1, stronger effect = lower value 0.999 | S. cerevisiae deletion strains, locus YMR129W, stronger effect = lower value 1.01 | S. cerevisiae deletion strains, locus YMR205C, strain PFK2, stronger effect = lower value 0.979 | S. cerevisiae deletion strains, locus YMR223W, strain ubp8, stronger effect = lower value 0.982 | S. cerevisiae deletion strains, locus YMR231W, strain pep5, stronger effect = lower value 0.949 | S. cerevisiae deletion strains, locus YMR307W, strain GAS1, stronger effect = lower value 1.02 | S. cerevisiae deletion strains, locus YNL067W, strain RPL9B, stronger effect = lower value 1.01 | S. cerevisiae deletion strains, locus YNL071W, strain lat1, stronger effect = lower value 1 | S. cerevisiae deletion strains, locus YNL183C, strain NPR1, stronger effect = lower value 0.938 | S. cerevisiae deletion strains, locus YNL209W, strain ssb2, stronger effect = lower value 1 | S. cerevisiae deletion strains, locus YNL233W, strain BNI4, stronger effect = lower value 0.995 | S. cerevisiae deletion strains, locus YNL248C, strain rpa49, stronger effect = lower value 1.01 | S. cerevisiae deletion strains, locus YNL250W, strain rad50, stronger effect = lower value 1 | S. cerevisiae deletion strains, locus YNL271C, strain bni1, stronger effect = lower value 1.02 | S. cerevisiae deletion strains, locus YNL298W, strain CLA4, stronger effect = lower value 1.01 | S. cerevisiae deletion strains, locus YNL307C, strain MCK1, stronger effect = lower value 1.01 | S. cerevisiae deletion strains, locus YNL322C, strain KRE1 (second series), stronger effect = lower value 1 | S. cerevisiae deletion strains, locus YNR049C, strain mso1, stronger effect = lower value 1.04 | S. cerevisiae deletion strains, locus YNR052C, strain pop2, stronger effect = lower value 0.978 | S. cerevisiae deletion strains, locus YOL006C, strain TOP1, stronger effect = lower value 1.04 | S. cerevisiae deletion strains, locus YOL012C, strain htz1 1.07 | S. cerevisiae deletion strains, locus YOL147C, strain pex11, stronger effect = lower value 1.03 | S. cerevisiae deletion strains, locus YOR001W, strain rrp6, stronger effect = lower value 1.03 | S. cerevisiae deletion strains, locus YOR061W, strain CKA2, stronger effect = lower value 1.01 | S. cerevisiae deletion strains, locus YOR069W, strain VPS5, stronger effect = lower value 1.01 | S. cerevisiae deletion strains, locus YOR070C, strain gyp1, stronger effect = lower value 1.02 | S. cerevisiae deletion strains, locus YOR080W, strain dia2, stronger effect = lower value 1.01 | S. cerevisiae deletion strains, locus YOR083W, strain WHI5, stronger effect = lower value 0.985 | S. cerevisiae deletion strains, locus YOR106W, strain vam3, stronger effect = lower value 0.981 | S. cerevisiae deletion strains, locus YOR136W, strain idh2, stronger effect = lower value 1.02 | S. cerevisiae deletion strains, locus YOR144C, strain elg1, stronger effect = lower value 1.01 | S. cerevisiae deletion strains, locus YOR184W, strain ser1, stronger effect = lower value 0.993 | S. cerevisiae deletion strains, locus YOR231W, strain MKK1, stronger effect = lower value 0.983 | S. cerevisiae deletion strains, locus YOR265W, strain rbl2, stronger effect = lower value 1.01 | S. cerevisiae deletion strains, locus YOR270C, strain vph1, stronger effect = lower value 1.08 | S. cerevisiae deletion strains, locus YOR290C, strain snf2, stronger effect = lower value 0.982 | S. cerevisiae deletion strains, locus YOR316C, strain cot1, stronger effect = lower value 1.02 | S. cerevisiae deletion strains, locus YPL051W, strain arl3, stronger effect = lower value 1.02 | S. cerevisiae deletion strains, locus YPL055C, strain LGE1, stronger effect = lower value 0.999 | S. cerevisiae deletion strains, locus YPL078C, strain atp4, stronger effect = lower value 1 | S. cerevisiae deletion strains, locus YPL106C, strain sse1, stronger effect = lower value 0.983 | S. cerevisiae deletion strains, locus YPL240C, strain hsp82, stronger effect = lower value 1 | S. cerevisiae deletion strains, locus YPL256C, strain CLN2, stronger effect = lower value 0.968 | S. cerevisiae deletion strains, locus YPR119W, strain clb2, stronger effect = lower value 1.01 | S. cerevisiae deletion strains, locus YPR141C, strain kar3, stronger effect = lower value 1.01 | S. cerevisiae deletion strains, locus YPR163C, strain tif3, stronger effect = lower value 1.01 | S. cerevisiae deletion strains, locus YPR167C, strain met16, stronger effect = lower value 0.997 | S. cerevisiae deletion strains, strain wtn01, stronger effect = lower value 1.02 | S. cerevisiae strains, strain wild type, stronger effect = lower value 1
